The list is not random: actives were taken first. Their share in the collection is about 7.1%.
Lassa entry – inhibitors of Lassa virus binding or entry into cells; Lassa virus pseudotyped entry inhibition, cell-based qHTS; Potency, µM (series often up to 49.2 µM), actives largely listed as inhibitors; 18,000 compounds, 4.1% hits; AID 720533
MARV entry inh – inhibitors of Marburg virus binding or entry into cells | Marburg virus pseudotype entry/binding inhibition, cell-based | Potency, µM (titrated, usually from 49.2 µM), most hits filed as inhibitors | 18,000 compounds, 6.5% hits | AID 720532
Of the large screens only hits and unclear results are named; the others gave an inactive call; ! = not active in a repeat. Calls come from the whole dose curve; tested in HEK293 cells.

CCc1cc2c(nc1CC)CCN(CCC(C)=NO[C@@H](C)c1cn([C@H](CO)Cc3ccccc3)nn1)C2	none
CCOC(=O)CCN1C(=O)[C@@H]2[C@H]3[C@H](O)[C@H](O)CC(=NNC(=O)OCc4ccccc4)[C@@H]3CC[C@H]2C1=O	none (no result: Lassa entry)
C[C@H](ON=C1[C@H]2CCn3c(=O)n(-c4ccccc4)c(=O)n3[C@@H]2[C@H](O)[C@@H]2O[C@H]12)c1cn([C@H](CO)Cc2ccccc2)nn1	none
CCCCCC(=O)N1C[C@@H](n2cc(COC(=O)c3ccccc3)nn2)[C@H](O)C[C@H]1c1ccc(OC)cc1	none
O=[N+]([O-])c1ccc2c(c1)S(=O)(=O)C=C2	Lassa entry 11.2µM, MARV entry inh 6.31µM
COc1ccc(C=CNC(=O)Cc2ccc(OC)c(OC)c2)cc1	none
COc1ccccc1-c1nccc(NCc2cccc(C)c2)n1	MARV entry inh 13µM
C=CCOC(=O)C(C(C)=O)[C@@H](NC(=O)OC)c1cccs1 (some centres not stated)	none
CCC(O)c1ccccc1 (configuration not stated)	none
C[C@@H](CN1c2ccccc2Sc2ccccc21)N(C)C	MARV entry inh 10µM
O=C(O)c1cc(O)c2c(c1)[O][Bi][O]2	none
CCOc1ccc(-c2nc3ccc(-c4nc5ccc(N6CCN(C)CC6)cc5[nH]4)cc3[nH]2)cc1	Lassa entry inconclusive, MARV entry inh 10µM
COC(=O)[C@H]1[C@H](CCc2ccccc2)NC(=O)N(Cc2ccccc2)[C@H]1C	none (no result: Lassa entry)
CCC[C@H]1CN(Cc2ccccc2)C(=O)[C@H]1CC(=O)NC	none
CCOC(=O)[C@]12C[C@@H]3OCCN(C(=O)N[C@@H]1c1ccccc1)[C@@H]32	none
OCc1cc(C(O)CNCCCCCCOCCCCc2ccccc2)ccc1O (configuration not stated)	Lassa entry inconclusive, MARV entry inh 15.8µM
CC(C)C[C@H](CO)NS(=O)(=O)c1cccc(Cl)c1F	none
CCC(=O)O[C@H]1[C@@H](N2CCCCC2)C[C@H]2[C@@H]3CC[C@H]4C[C@H](OC(C)=O)[C@@H](N5CCCCC5)C[C@]4(C)[C@H]3CC[C@@]21C	Lassa entry inconclusive, MARV entry inh 3.5µM
N=c1ccn2c(n1)OCC1C2O[C@@H](O)[C@H]1O (some centres not stated)	Lassa entry inconclusive, MARV entry inh 14.1µM
COC(=O)C(C)c1ccc(C(=O)c2cccs2)cc1 (configuration not stated)	none
COC(=O)/C=C/C(=O)N[C@@H]1CC[C@@]2(O)[C@H]3Cc4ccc(O)c5c4[C@@]2(CCN3CC2CC2)[C@H]1O5	Lassa entry 28.2µM, MARV entry inh 10µM
O=S(=O)(N[C@@H](CO)Cc1ccccc1)c1cc(Cl)ccc1F	none
COc1cc2c(Nc3ccc(NC(=O)c4ccccc4)cc3)ncnc2cc1OCCCN1CCOCC1	MARV entry inh inconclusive
CCN1C(=O)NC(c2ccco2)C(C(C)=O)=C1C (configuration not stated)	none
COC(=O)CC=C1c2ccccc2[C@@H](NC(=O)OC)[C@@H]1C	none
CC(CN(C)C)CN1c2ccccc2Sc2ccccc21 (configuration not stated)	Lassa entry inconclusive, MARV entry inh 11µM
CC(C)N1CCN(c2ccc(C(=O)c3c(-c4ccc(O)cc4)sc4cc(O)ccc34)cc2)CC1	Lassa entry inconclusive, MARV entry inh 5.01µM
N[C@@H](Cc1ccc(O)c(O)c1)C(=O)O	Lassa entry inconclusive, MARV entry inh 7.9µM!
O=[S+]1([O-])C[C@@H](N2CC[C@@H](O)C2)[C@@H](COCc2ccccc2)N1	none
CNCCC=C1c2ccccc2CCc2ccccc21	Lassa entry 31.6µM, MARV entry inh 10µM
CCCCCCC(=O)Cc1cc(OC)c(OC)cc1C=C(C(C)=O)C(=O)OC	MARV entry inh inconclusive
CN(CCc1ccc(Cl)c(Cl)c1)CCN1CCCC1	Lassa entry 32µM, MARV entry inh 8.9µM
CN1CCN(c2nc(-c3cccc(NS(C)(=O)=O)c3)nc3ccccc23)CC1	none
CCOC(=O)OC[C@H]1O[C@H](C#Cc2ccc(C)cc2C)C=C[C@H]1OC(=O)OCC	none
CC(CCN1CCCCc2nc(C)c(C)cc21)=NOC[C@@H](O)[C@H]1O[C@@H]2OC(C)(C)O[C@H]2[C@@H]1O	none (no result: Lassa entry)
CNc1ccc2oc(C[C@H]3O[C@]4(CC[C@H]3C)O[C@H]([C@H](C)C(=O)c3ccc[nH]3)[C@H](C)C[C@H]4C)nc2c1C(=O)O	Lassa entry 3.55µM, MARV entry inh 4.47µM
O=C(OCc1cn([C@H]2C[C@H](c3ccc(Cl)cc3)N(C(=O)c3cccs3)C[C@H]2O)nn1)c1ccccc1	none (no result: Lassa entry)
CCCN1CCC(Oc2cc(Nc3nc(Nc4cccc(F)c4C(N)=O)c4cc[nH]c4n3)c(OC)cc2Cl)CC1	Lassa entry inconclusive, MARV entry inh 10µM
CC(=O)c1ccc(F)c(-c2cc(C)cc3c2OC(CNC(=O)Cc2ccc4c(c2)OCO4)C3)c1 (configuration not stated)	none
CN(C(=O)Cc1ccccc1)[C@H](CN1CCCC1)c1ccccc1	MARV entry inh inconclusive
CC(CN1c2ccccc2Sc2ccccc21)N(C)C (configuration not stated)	Lassa entry 32µM!, MARV entry inh 13µM
OCc1c[nH]c2ccccc12	Lassa entry 31.6µM!, MARV entry inh 31.6µM!
CC(C)C[C@@H](C=O)NC(=O)[C@H](CC(C)C)NC(=O)[C@H](CC(C)C)NC(=O)OCc1ccccc1	Lassa entry 3.5µM, MARV entry inh inconclusive
CN(C)c1cc2c(Nc3ccc4nc(Cc5ccccc5)[nH]c4c3)ncnc2cn1	none
C=CCCC1(CCC)C(=O)C(=C(O)c2ccccc2)C(=O)C(CCC)=C1OC (configuration not stated)	none
O=C(O)c1ccccc1Nc1ccc(CCc2ccc(Cl)c(Cl)c2)cc1	none
C[C@H]1CC[C@@H]2[C@@H](C)[C@H]3[C@H](C[C@H]4[C@@H]5CC=C6CC(O[C@@H]7O[C@H](CO)[C@H](O)[C@H](O[C@@H]8O[C@H](CO)[C@@H](O)[C@H](O)[C@H]8O)[C@H]7O[C@H]7O[C@@H](C)[C@H](O)[C@@H](O)[C@H]7O)CC[C@]6(C)[C@H]5CC[C@]34C)N2C1 (some centres not stated)	Lassa entry 31.6µM, MARV entry inh 15.8µM
COC(=O)[C@H]1O[C@@H](c2cc(OC)c(C)c(OC)c2O)[C@H](C)[C@@H](O)[C@@H]1C	none (no result: Lassa entry)
C[C@@H]1CC[C@H]2C(=O)N(Cc3ccccc3)C[C@H](O)CN2[C@H]1c1ccc(Br)cc1	none
CN(C)[C@@H]1C(=O)C(C(N)=O)=C(O)[C@@]2(O)C(=O)C3=C(O)c4c(O)cccc4[C@@](C)(O)[C@H]3[C@H](O)[C@@H]12	MARV entry inh inconclusive
COC(=O)N[C@@H](c1ccc2ccccc2c1)C(C(C)=O)C(=O)OC (some centres not stated)	none
CC1=C(O)C(=O)C=C2C1=CC=C1[C@]2(C)CC[C@@]2(C)C3C[C@](C)(C(=O)O)CC[C@@]3(C)CC[C@@]12C (some centres not stated)	Lassa entry 4.47µM, MARV entry inh 3.98µM
CCCN1CCCC(c2ccc(Nc3nc(Nc4cc(F)ccc4C(N)=O)c4cc[nH]c4n3)c(OC)c2)C1 (configuration not stated)	Lassa entry inconclusive, MARV entry inh 7.9µM
COC(=O)N[C@H](CC(C)=O)c1cccc(F)c1	none
c1ccc(-c2csc(-c3nc4ccccc4[nH]3)n2)cc1	Lassa entry inconclusive
CN(C)CCOC(=O)COc1ccc(Cl)cc1	none
CCCCOc1ccc(C(=O)CCN2CCCCC2)cc1	MARV entry inh inconclusive
C=C(C)CCCN1C=C(C(C)=O)C(c2ccccc2)NC1=O (configuration not stated)	none
Nc1nccc(-c2c(-c3ccc(F)cc3)ncn2C2CCNCC2)n1	MARV entry inh inconclusive
OC(CCN1CCCCC1)(c1ccccc1)c1ccccc1	Lassa entry inconclusive, MARV entry inh 8.9µM

Screening data as filed in PubChem BioAssay.
